DAT uptake mod = changed human dopamine transporter uptake under cocaine IC80 | 1.3% of 110,000 active | LLC-PK1 hDAT cells, [14C]-dopamine uptake with cocaine IC80; actives deviate in either direction | B-score at 10 µM;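 active means Z score or B-score, a plate-position-corrected score, falls beyond the plate's 99.7% confidence bounds, in either direction; inactive means both scores lie inside the 99.7% bounds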;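 further: scored against the spread of the other compound wells on the same plate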
D1 allo mod = D1 dopamine receptor (human) allosteric modulation. P21728. HEK293 D1, CRE-luciferase, dopamine EC30 potentiation; actives deviate in either direction. B-score at 10 µM. 5.9% of 58,000 active;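 active means luminescence count or its row- and column-corrected plate score outside the 99.7% band of the plate's sample wells, on either side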
Target sequence (P21728 whole entry, looked up): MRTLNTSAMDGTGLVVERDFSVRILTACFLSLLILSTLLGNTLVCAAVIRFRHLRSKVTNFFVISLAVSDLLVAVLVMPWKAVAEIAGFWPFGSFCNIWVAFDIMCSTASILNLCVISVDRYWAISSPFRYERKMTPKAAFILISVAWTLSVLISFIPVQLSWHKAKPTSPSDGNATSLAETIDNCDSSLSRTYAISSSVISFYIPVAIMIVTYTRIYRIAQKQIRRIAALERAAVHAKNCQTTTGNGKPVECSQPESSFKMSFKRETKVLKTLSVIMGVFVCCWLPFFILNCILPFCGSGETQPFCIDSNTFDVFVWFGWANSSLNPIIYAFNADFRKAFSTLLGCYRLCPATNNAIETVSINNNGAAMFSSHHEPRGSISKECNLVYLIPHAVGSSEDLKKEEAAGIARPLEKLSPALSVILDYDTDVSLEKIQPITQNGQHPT
EphB4 antag = antagonists of human EphB4-ephrin-B2 interaction | P54760 | EphB4 LBD / TNYL-RAW-Alexa532 peptide, fluorescence polarization | inhibition, % at 7 µM | 0.15% of 97,000 active | AID 720;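 active means inhibition above the screen-wide mean inhibition plus 3 SD, cut at about 15% in these data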;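 further: 0% = DMSO wells and 100% = excess unlabeled TNYL-RAW peptide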
D1 PAM confirm = confirmation of human D1 dopamine receptor allosteric modulators; shares compounds with D1 allo mod; HEK293 D1 CRE-luciferase, dopamine EC30 potentiation; hits give high values; luminescence at 10 µM; 88% of 2,200 active; AID 642;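 active means luminescence in either of two replicates above the same-plate mean plus 3 SD of the low-dose dopamine control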
D1 ag no DA = secondary test of D1 modulators: activity without dopamine. shares compounds with D1 allo mod. HEK293 D1 CRE-luciferase, luminescence, no dopamine; hits give high values. luminescence at 10 µM. 0.8% of 1,900 active; in the data active means luminescence above about 3900
Isoprot counter = counter-screen for D1 modulators: isoproterenol response in HEK293 cells; shares compounds with D1 allo mod; HEK293 D1 CRE-luciferase, isoproterenol EC30 counter-screen; calls only at 10 µM; 63% of 2,200 active; AID 647;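 active means luminescence in either replicate above plate mean of wells with a partly effective reference agonist dose plus 3 SD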;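 further: isoproterenol raises cAMP through native beta-adrenoceptor Gs so signal bypasses D1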
Active calls of the source: *; i = inactive; . = no result shown; + = active, no number. Shown is part of a subset that was picked to be rich in hits.

SMILES	DAT uptake mod	D1 allo mod	EphB4 antag	D1 PAM confirm	D1 ag no DA	Isoprot counter
O=C(NCCN1CCOCC1)c1cnn2c(-c3ccccc3)cc(-c3ccccc3)nc12	0.23	.	-2	.	.	.
Cc1c2c(nc3c(C)cccc13)OC(C)C2 (stereo unspecified)	-0.18	-0.072	0	.	.	.
COc1ccc(CNC(=O)C(=O)NCC2OCCN2S(=O)(=O)c2ccc3c(c2)OCCO3)cc1 (stereo unspecified)	-0.21	.	.	.	.	.
COc1ccc(CNC(=O)COC(=O)c2cnccn2)cc1	0.57	.	0	.	.	.
COc1ccccc1CNC(=O)c1oc2ccc(S(=O)(=O)N3CCCC3)cc2c1C	0.86	30*	-1	19660*	1724	+
CC(C)(C)NS(=O)(=O)c1cnc(Cl)c(Cl)c1	-0.48	.	0	.	.	.
O=C(Nc1ccccc1N1CCCCC1)c1ccccc1F	0.018	0.75	-8	.	.	.
COc1ccc(CNc2ccc(-c3ccc(OC)cc3)nn2)cc1	1.5	.	7	.	.	.
CC[C@@H]1CC=C[C@H]2[C@H]1C(=O)N(Cc1ccccc1)[C@H]2c1ccc(OC)c(Cl)c1	-0.42	.	.	.	.	.
Cc1ccc(-n2ncc3c(N4CCC(C(N)=O)CC4)ncnc32)c(C)c1	0.37	.	-8	.	.	.
Cc1ccc(CNc2oc(-c3ccco3)nc2C#N)cc1	.	27*	2	18284*	1756	+
COC(=O)C(CC(=O)c1ccc(Cl)cc1)c1ccc(C(C)C)cc1 (stereo unspecified)	0.7	.	3	.	.	.
C=CCN=C(NC#N)SCC(=O)c1cccc(OC)c1	0.11	12*	5	10808*	1776	+
COc1ccc(CCNC(=O)c2ccc(N3CCCC3=O)cc2)cc1	-1	.	6	.	.	.
O=C(Nc1cccc(C(F)(F)F)c1)c1cccnc1	0.013	-0.7	-9	.	.	.
CCOC(=O)C1=C(Nc2ccc(Br)cc2)CC(C)(O)C(C(=O)OCC)C1c1ccccc1 (stereo unspecified)	-0.047	.	4	.	.	.
O=C(O[C@@H]1OC2COC(=O)c3cc(O)c(O)c(O)c3-c3c(cc(O)c(O)c3O)C(=O)O[C@@H]([C@H]1O)[C@@H]2O)c1cc(O)c(O)c(O)c1	-0.48	.	.	.	.	.
CCCCOC(=O)Cn1c(=O)c2c(nc(Br)n2Cc2ccccc2)n(C)c1=O	0.56	-1.3	.	.	.	.
C=CCOC(=O)c1[nH]c2c(c1C)C(=O)CC(c1ccco1)C2 (stereo unspecified)	-1	1.2	.	.	.	.
Cc1cc(=O)oc2c1ccc1oc(/C(=N/O)c3ccccc3)c(C)c12	0.11	5.2*	1	7656*	1496	+
CCOc1cc2[nH]c(=O)n(CCCN3CCCC3=O)c(=O)c2cc1OCC	0.075	2.7*	3	6760*	.	i
O=C1CC(c2ccccc2)C(C(=O)Nc2ccccc2F)N1 (stereo unspecified)	.	0.051	.	.	.	.
CCN=C(Nc1ccc2c(c1)OCO2)SC1CC(=O)N(c2ccccc2F)C1=O (stereo unspecified)	-0.16	6.4*	-7	12104*	2380	+
O=S1(=O)N=C(N2CCc3ccccc3C2)c2ccccc21	-0.58	2.4*	-8	6388*	1564	i
C=CCN1C=CC(=O)CC1	0.16	.	.	.	.	.
SMILES	DAT uptake mod	D1 allo mod	EphB4 antag	D1 PAM confirm	D1 ag no DA	Isoprot counter
N#CCCCCn1c(-c2cncs2)nc2ccccc21	0.57	4.7*	-8	17344*	1684	+
CN1C=CC(=C2C(=O)c3ccccc3C2=O)C=C1	-0.8	-3.1	3	.	.	.
Cc1cc2ncn(-c3ncnc4sc5c(c34)CCC(C)C5)c2cc1C (stereo unspecified)	.	.	2	.	.	.
Cc1ccc(Cn2c(CN(C)Cc3ccccc3)nc3c2c(=O)n(C)c(=O)n3C)cc1	1	4.9*	-1	8728*	1740	+
COc1ccc(C2=NOC(C(=O)Nc3cc(Br)ccc3O)C2)cc1OC (stereo unspecified)	-0.43	38*	-6	25996*	1720	+
c1ccc2c(c1)N1CCN=C1N2CCN1CCCCC1	0.69	1	-2	.	.	.
O=C1CC(c2ccccc2)C(C(=O)O)N1 (stereo unspecified)	0.7	15*	-11	4528	.	i
Cc1ccc(-n2ncc3c(=O)[nH]c(SC(C)C)nc32)cc1	0.065	17*	0	12920*	1492	+
O=C1CC(N2CCN(Cc3ccc4c(c3)OCO4)CC2)C(=O)N1CCc1ccccc1 (stereo unspecified)	1.8	2.5*	.	4952	960	i
CCOC(=O)C1CCCN(c2nc3ccccc3nc2C(C#N)C(=O)OCC)C1 (stereo unspecified)	-0.035	3*	.	8656*	1548	i
CCN(CC(=O)Nc1ccc2c(c1)OCCO2)C(=O)c1cccc(S(=O)(=O)N2CCOCC2)c1	0.82	3*	-2	5360	.	i
